Gli-Sufu antag: Gli-Sufu pathway antagonists, primary screen, luciferase luminescence, Sufu-KO-LIGHT cells, uHTS; AID 588413, 2011; Sufu-KO-LIGHT fibroblasts, Gli luciferase reporter luminescence; 340,000 tested, 0.74% active; inhibition, % at 5 µM;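 active = inhibition above about 55%, limit read from the data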;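 note: 0% = DMSO-treated cells and 100% = wells with medium but no cells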
NR2F2 inh: NR2F2 transcriptional activity inhibitors, primary screen, cell-based, luciferase reporter, HEK293T, luminescence; HEK293T NGFI-A luciferase reporter; inhibition, % at 8.6 µM; 370,000 tested, 0.7% active; AID 686940, 2013;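 active = inhibition above a per-plate cutoff, mean inhibition of test wells between control levels plus 3 SD, cut at about 38% in these data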;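 note: cells cotransfected with COUP-TFII expression vector driving the NGFI-A reporter; 0% = median of COUP-TF2 test wells and 100% = reporter-only cells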
NCOA3 inh: SRC3 coactivator transcriptional activity inhibitors, primary screen, cell-based, luminescence. HEK293 GAL4-SRC3 luciferase reporter. Nuclear receptor coactivator 3 (Homo sapiens), Q9Y6Q9. 360,000 tested, 0.17% active. AID 588352, 2011. inhibition, % at 3.6 µM;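 active = inhibition above a per-campaign cutoff, the mean of all compounds plus 3 SD, cut at about 60% in these data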;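 note: 0% = DMSO-treated cells and 100% = gossypol-treated cells at 36 µM; higher means less SRC3-driven luciferase light from the GAL4 reporter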
NCOA2 inhibitor: inhibition of GAL4-SRC2 driven luciferase reporter, primary screen, SRC2 inhibitor project, cell-based, luminescence; Nuclear receptor coactivator 2 (Homo sapiens), Q15596; HEK293 GAL4-SRC2 luciferase reporter; inhibition, % at 9 µM; 370,000 tested, 0.17% active;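 active = inhibition above the mean inhibition of all tested compounds plus 3 SD, set per campaign, cut at about 52% in these data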;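 note: 0% = DMSO treated cells and 100% = cells given Gossypol at 36 µM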
LRH-1 inv ag: LRH-1 (NR5A2) inverse agonists, primary screen, cell-based, luminescence, HEK293T, StAR-luciferase reporter | Nuclear receptor subfamily 5 group A member 2 (Homo sapiens), O00482 | 360,000 tested, 0.13% active | inhibition, % at 3.6 µM | LRH-1 transfected, 24 h;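 active = inhibition above the mean inhibition of all tested compounds plus 3 SD, cut at about 73% in these data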;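 note: 0% = DMSO wells and 100% = reporter-only cells lacking LRH-1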
NCOA1 inh: SRC1 coactivator transcriptional activity inhibitors, primary screen, cell-based, luminescence | inhibition, % at 3.6 µM | AID 588354, 2011 | HEK293 GAL4-SRC1 luciferase reporter | Nuclear receptor coactivator 1 (Homo sapiens), Q15788 | 360,000 tested, 0.12% active;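 active = inhibition above the campaign mean plus 3 SD, with each screening campaign given its own cutoff, cut at about 60% in these data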;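 note: 0% = DMSO treated cells and 100% = gossypol at 36 µM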
Target sequence (Q15788 whole entry, looked up, the tested form may be a part): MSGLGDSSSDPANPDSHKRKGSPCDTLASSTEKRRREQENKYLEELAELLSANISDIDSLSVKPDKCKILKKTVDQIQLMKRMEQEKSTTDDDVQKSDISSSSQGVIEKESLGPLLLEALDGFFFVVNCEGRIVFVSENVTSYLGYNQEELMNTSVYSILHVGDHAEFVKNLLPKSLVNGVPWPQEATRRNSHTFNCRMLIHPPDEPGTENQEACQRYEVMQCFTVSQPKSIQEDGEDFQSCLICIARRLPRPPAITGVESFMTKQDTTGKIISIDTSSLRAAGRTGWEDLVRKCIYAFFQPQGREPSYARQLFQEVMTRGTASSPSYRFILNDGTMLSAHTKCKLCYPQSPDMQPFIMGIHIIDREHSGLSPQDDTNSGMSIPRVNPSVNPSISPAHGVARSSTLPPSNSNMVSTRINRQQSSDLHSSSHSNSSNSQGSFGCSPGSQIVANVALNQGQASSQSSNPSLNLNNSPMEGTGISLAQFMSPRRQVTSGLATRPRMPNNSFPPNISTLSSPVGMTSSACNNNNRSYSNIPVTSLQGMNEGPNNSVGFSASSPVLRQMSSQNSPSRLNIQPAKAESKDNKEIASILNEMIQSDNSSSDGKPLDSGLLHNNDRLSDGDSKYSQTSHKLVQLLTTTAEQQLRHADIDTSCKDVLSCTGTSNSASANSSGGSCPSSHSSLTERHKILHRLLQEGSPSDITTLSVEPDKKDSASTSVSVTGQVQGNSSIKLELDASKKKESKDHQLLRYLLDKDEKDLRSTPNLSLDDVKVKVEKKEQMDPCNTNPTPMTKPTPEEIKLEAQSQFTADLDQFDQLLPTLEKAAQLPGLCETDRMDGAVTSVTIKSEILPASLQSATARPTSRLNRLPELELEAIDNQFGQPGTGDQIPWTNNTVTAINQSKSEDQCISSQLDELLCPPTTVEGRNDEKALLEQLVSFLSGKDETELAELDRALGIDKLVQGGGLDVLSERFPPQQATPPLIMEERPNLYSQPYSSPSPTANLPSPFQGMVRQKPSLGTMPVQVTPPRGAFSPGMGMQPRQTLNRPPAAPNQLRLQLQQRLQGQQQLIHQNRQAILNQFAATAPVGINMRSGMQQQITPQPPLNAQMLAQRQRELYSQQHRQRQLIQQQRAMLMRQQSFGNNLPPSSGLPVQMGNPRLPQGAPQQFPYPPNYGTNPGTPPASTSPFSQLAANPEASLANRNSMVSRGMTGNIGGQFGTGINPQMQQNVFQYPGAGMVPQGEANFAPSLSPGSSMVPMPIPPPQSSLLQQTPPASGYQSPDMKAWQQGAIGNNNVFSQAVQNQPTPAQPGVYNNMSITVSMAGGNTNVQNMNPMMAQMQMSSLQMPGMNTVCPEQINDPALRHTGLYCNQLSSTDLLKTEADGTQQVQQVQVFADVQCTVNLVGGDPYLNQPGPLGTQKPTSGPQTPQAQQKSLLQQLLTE
Gal4-VP16 ctr: Gal4-VP16 luciferase reporter inhibitors, counter-screen for COUP-TFII antagonist project, cell-based, luminescence, HEK293. shares compounds with NR2F2 inh. inhibition, % at 8.5 µM. AID 687007, 2013. 2,500 tested, 25% active; in the data active = inhibition above about 13%
COUP-TFII conf: NR2F2 transcriptional activity inhibitors, confirmation, cell-based, luciferase reporter, HEK293, triplicate. shares compounds with NR2F2 inh. HEK293 NGFI-A luciferase reporter, luminescence. inhibition, % at 8.5 µM. 2,500 tested, 45% active;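 active = mean inhibition over three repeats above a set limit taken from the earlier primary screen, cut at about 38% in these data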;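 note: 100% = cells given the luciferase reporter alone without the COUP-TF2 vector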
* marks the source's active call; other numbers are inactive results; nt = no result shown. Shown are actives, neighbours in structure and some others; about 1.3% of the full set was active somewhere.

SMILES | Gli-Sufu antag | NR2F2 inh | NCOA3 inh | NCOA2 inhibitor | LRH-1 inv ag | NCOA1 inh | Gal4-VP16 ctr | COUP-TFII conf
CC1(C)CC(=O)N(c2cccc(Cl)c2)C(=O)C1 | 10 | -1 | 19 | 8 | 18 | 0 | nt | nt
CCc1cc(C(=O)NC2CCCc3c2cnn3-c2cccc(C)c2C)n(C)n1 (stereo unspecified) | 83* | 64* | nt | 12 | nt | nt | 9 | 66*
Cc1ccc(-c2nc(CS(=O)CC(=O)NCCCN3CCN(Cc4ccccc4)CC3)c(C)o2)cc1 (stereo unspecified) | 30 | 41* | 47 | -16 | 19 | 8 | -6 | 21
CCN1CCN(Cc2ccc(NC(=O)c3cccc(-c4ccc5nc(NC(=O)C6CC6)sc5n4)c3)cc2C(F)(F)F)CC1 | nt | 40* | nt | 37 | nt | nt | 11 | 40*
C[C@H]1[C@@H](C(=O)N2CCCC2)Cc2nc3ccccc3nc2C[C@@H]1c1ccccc1 | nt | -3 | nt | -12 | nt | nt | nt | nt
C/C(=N\NC(N)=S)c1ccccc1 | 2 | 3 | 13 | 3 | 32 | -14 | nt | nt
CC(C)CNc1cccc2c1S(=O)(=O)N(Cc1cn(Cc3ccc(C(F)(F)F)cc3)nn1)Cc1ccccc1O2 | nt | 4 | nt | 8 | nt | nt | nt | nt
COc1ccc(C(=O)C2CCCN(Cc3cnc(N4CCOCC4)s3)C2)cc1F (stereo unspecified) | 4 | 18 | 14 | 20 | 3 | 18 | nt | nt
Cc1ccc(C)c(S(=O)(=O)NCc2ccncc2)c1 | 20 | 43* | 11 | 28 | 11 | 1 | -3 | 17
COc1cccc(CCN2CCC(CNS(=O)(=O)c3cc(-c4cc(C)no4)ccc3C)CC2)c1 | 46 | 41* | 27 | 24 | 9 | -12 | 0 | 26
Fc1ccc(Cn2ccc3ccc(-c4ccc5ccn(Cc6ccccc6)c5c4)cc32)cc1 | nt | -11 | nt | 10 | nt | nt | nt | nt
CCOC(=O)N1CCN(C(=O)CSCC(=O)Nc2nc(-c3ccc(-c4ccccc4)cc3)cs2)CC1 | 10 | 68* | 8 | 25 | -21 | -9 | -101 | 71*
C#CCNC(=O)C[C@@H]1C(=O)N(Cc2ccc(OC)cc2)/C2=C/CCCCC[C@@]21C(=O)OCC | nt | 0 | nt | 9 | nt | nt | nt | nt
COc1ccc2c(C)cc(SCC(=O)NC3CCCC3)nc2c1 | -5 | -18 | 6 | 12 | 5 | -12 | nt | nt
C#Cc1ccc(NC(=O)C2(C)CCN2C(=O)Cc2ccc(C(C)C)cc2)cc1 (stereo unspecified) | nt | 57* | 10 | 19 | 32 | 24 | 6 | 47*
CC1(C(=O)Nc2ccccc2)CCN1C(=O)Cc1ccc(-c2ccccc2)cc1 (stereo unspecified) | nt | 29 | 2 | 21 | 26 | 3 | nt | nt
COc1ccc2c(c1)CCCN2C(=O)C1CCCN(S(=O)(=O)c2ccc(C(C)(C)C)cc2)C1 (stereo unspecified) | nt | 48* | nt | 36 | nt | nt | 5 | 19
CN1CCC(=C2c3ccccc3C=Cc3ccccc32)CC1 | 32 | -9 | 9 | -2 | 14 | -12 | nt | nt
CC(=S)/C=C1\Sc2ccccc2N1C | 13 | -2 | -17 | -1 | 10 | 8 | nt | nt
CC(C)(C)c1ccc(CC(=O)N2CCC2(C)C(=O)Nc2ccc3[nH]ncc3c2)cc1 (stereo unspecified) | nt | -2 | -2 | 19 | -23 | 0 | nt | nt
Cc1c(/C(O)=C2/C(=O)C(=O)N(CCN3CCOCC3)C2c2ccccn2)cnn1-c1ccccc1 (stereo unspecified) | 27 | 100* | 85* | 80* | 83* | 84* | 31* | 39*
COc1cc(SC)ccc1C(=O)N1CCN(Cc2ccc3c(c2)OCO3)CC1 | 7 | 48* | 21 | 32 | -8 | 13 | 5 | 10
CCCCCCCC/C=C\CCCCCCCC(=O)NCCc1ccc(O)c(O)c1 | 57* | 59* | 62* | 48 | 78* | 60 | 0 | 11
Cc1cc(C)cc(C(=O)OCCN(C)C2CN(Cc3cn(Cc4cccc(F)c4)nn3)S(=O)(=O)C2)c1 (stereo unspecified) | nt | -4 | nt | 0 | nt | nt | nt | nt
CC(C)CNc1cccc2c1S(=O)(=O)N(Cc1cn(Cc3cccc(F)c3)nn1)Cc1ccccc1O2 | nt | 12 | nt | -3 | nt | nt | nt | nt
SMILES | Gli-Sufu antag | NR2F2 inh | NCOA3 inh | NCOA2 inhibitor | LRH-1 inv ag | NCOA1 inh | Gal4-VP16 ctr | COUP-TFII conf
Cc1c(C(=O)N2CCN(Cc3ccc4c(c3)OCO4)CC2)sc2ncnc(N3CCN(c4ccccc4F)CC3)c12 | 18 | 46* | 29 | 31 | 22 | 26 | 4 | 57*
Cc1ccccc1CS(=O)(=O)Cc1ccc(C(=O)Nc2ccc(F)cc2)o1 | nt | 53* | nt | 18 | nt | nt | 3 | 22
CC(C)CNc1ncnc2c1ncn2[C@H]1CN(Cc2ccc(-c3ccccc3)cc2)C[C@@H](CO)O1 | nt | 61* | 7 | -3 | 12 | 18 | 6 | 43*
CCOC(=O)CC[C@@]1(C(=O)OCC)C[C@@H](CC(=O)NCc2ccc(OC)c(OC)c2)C(=O)N2CCCC=C21 | nt | -13 | nt | -15 | nt | nt | nt | nt
CCOC(=O)C1=C(C)N(Cc2ccccc2)C(=O)NC1c1ccccc1OS(=O)(=O)c1ccccc1[N+](=O)[O-] (stereo unspecified) | 12 | 47* | 14 | 12 | 38 | 20 | 1 | 34
N#Cc1c(NCc2ccccc2)ccnc1NCc1cccnc1 | 37 | 44* | 28 | 28 | 23 | 5 | 2 | 42*
CN1/C(=C\C(=O)C(F)F)C(C)(C)c2ccccc21 | 17 | 1 | 18 | -27 | 4 | -1 | nt | nt
CC(/C=N/n1c(-c2cccnc2)n[nH]c1=S)=C\c1ccccc1 | -11 | 0 | 9 | -3 | -11 | 21 | nt | nt
CCCCCCC(=O)N(O)C1CC(=O)N(c2ccc(Cl)cc2)C1=O (stereo unspecified) | -30 | 52* | 10 | 31 | 7 | 12 | -7 | 39*
CC1=C(C(=O)OCc2ccc3c(c2)OCO3)C(c2ccc(F)cc2)NC(=O)N1 (stereo unspecified) | -12 | 38* | 61 | 44 | 60 | 74* | 23* | 28
COc1ccc(C2CCc3cc4c(cc3C2=NOC(C)=O)OCO4)cc1OC (stereo unspecified) | nt | 44* | -30 | -2 | 4 | -11 | -2 | 5
CN(CCCOC(=O)CC1C=CCC1)C1CN(Cc2cn(Cc3ccccc3Cl)nn2)S(=O)(=O)C1 (stereo unspecified) | nt | -10 | nt | -14 | nt | nt | nt | nt
Cc1ccc(OCC(=O)c2cc(C)n(Cc3cccs3)c2C)c([N+](=O)[O-])n1 | 41 | 61* | 37 | 66* | 14 | 30 | -6 | 15
